This is a sample that favours compounds with a hit; in the whole collection about 19% have one here.
Pf growth 48h = inhibits P. falciparum growth in the first generation, 48 h; P. falciparum luciferase growth in erythrocytes, 48 h; Potency, µM (titrated, usually from 28.7 µM), usual class: inhibitors; 310,000 compounds, 5.9% hits; AID 504832
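Compounds are pin-transferred into medium, infected erythrocytes (2% hematocrit, 0.1% parasitemia final) are added, and plates sit one parasite generation at 37 C in 5% CO2. Detection reagent is then added and luminescence measured.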
AMA1-RON2 inh = disrupts binding of P. falciparum AMA1 to RON2. AlphaScreen AMA1-biotinylated RON2 peptide binding. Potency, µM (series often up to 58.2 µM), usual class: inhibitors. 360,000 compounds, 0.2% hits; also: nearly all actives have a fitted effect of over 45% in size
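AMA1 (3D7) with his tag at 25 nM final met compounds first, then biotinylated RON2 peptide at 25 nM; detection used donor plus acceptor beads, 10 µg/mL apiece, read by AlphaScreen after 30 min at room temperature.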
SARS PLpro yeast = blocks SARS-CoV papain-like protease in a yeast assay; S. cerevisiae expressing SARS-CoV PLpro, growth rescue; Potency, µM (doses to about 32.9 µM), usual class: activators; 330,000 compounds, 0.19% hits; AID 485353; calls by dose curve; also: nearly all actives have a fitted effect of over 55% in size
Shiga toxin inh = blocks Shiga toxin action in Vero cells. Vero cells, Shiga toxin protein synthesis inhibition reporter. inhibition, % at 38.7 µM. 290,000 compounds, 9.2% hits; in the data active = inhibition mostly above about 28%, no sharp cut-off; inactive = mostly below about 43%
Pf growth 96h = P. falciparum growth inhibition at 96 hour, primary screen for plastid delayed-death inhibitors | P. falciparum luciferase reporter growth, 96 h | Potency, µM (highest dose often 28.7 µM), actives largely listed as inhibitors | 320,000 compounds, 6.9% hits | AID 504834
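Infected RBCs, 2% Hct / 0.05% parasitemia final; luciferase-reporter P. falciparum; cpd 96 h, 37 C, 5% CO2; luciferase detection reagent; luminescence.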
CHX counter-1 = affects cycloheximide protein synthesis inhibition readout, counter-screen; cell reporter, cycloheximide protein synthesis inhibition counterscreen; max response, %; 300,000 compounds, 12% hits; in the data active = max response mostly above about 13%, no sharp cut-off; inactive = mostly below about 14%; also: read at 38.3 µM for the half of the compounds with a filed dose
CHX counter-2 = counter-screen for Shiga toxin inhibitors: cycloheximide protein synthesis block | shares compounds with Shiga toxin inh | Cycloheximide counterscreen, protein synthesis reporter, Shiga toxin assay | Potency, µM (top dose mostly 38.3 µM), actives largely listed as activators | 510 compounds, 3% hits | AID 2318; calls by dose curve
Numbers stand for hits; n = inactive; u = inconclusive; x = not tested or not shown; + = active, no number; [ ] = another dose, or the depositor's remark. Unless noted, calls follow the shape of the dose curve; as a rule, active = well fitted curve in the direction sought with a large enough effect; inconclusive = small, poorly fitted or top-dose-only effect, or another doubt; inactive = no such curve, though single readings can be large; an effect the other way counts as inactive or inconclusive.

SMILES | Pf growth 48h | AMA1-RON2 inh | SARS PLpro yeast | Shiga toxin inh | Pf growth 96h | CHX counter-1 | CHX counter-2
COc1ccc2nc(SCC(=O)Nc3ccc4c(c3)CCC4)[nH]c2c1 | n | n | n | 41.6 | n | n | n
CCCCn1c2c(c3ccccc31)CCc1nonc1-2 | n | n | n | n | n | n | x
CCOc1ccc2nc(SCC(=O)NC3CCCCC3)[nH]c2c1 | n | n | n | 43.8 | n | n | n
C[C@@H]1NC(=O)c2cc([N+](=O)[O-])cc(I)c2NCCCC[C@@H](C(N)=O)NC(=O)[C@H](CC(N)=O)NC1=O | n | n | n | n | u | n | x
COc1ccc(CCn2c(=N)c(C(=O)NCc3ccco3)cc3c(=O)n4ccccc4nc32)cc1OC | x | n | x | x | x | x | x
O=C(/C=C/c1cn(CC(O)CN2CCCCC2)c2ccccc12)c1cccs1 (stereo not drawn) | 8.28µM | n[2.32 µM] | n | 31.8 | u | n | n
Cc1ccsc1C(=O)N1CCc2ccccc2C1 | n | n | n | 36.5 | n | n | u
O=C(c1ccco1)N(Cc1cccc([N+](=O)[O-])c1)c1ccc(Br)cc1 | n | n | n | n | u | n | x
CCCCC[n+]1cccc2c3ccccc3ccc21 | u | n | n | n | n | n | x
Cc1ccccc1-c1nnc(SCC#N)o1 | n | n | n | 33.2 | n | n | n
O=C(CCC(=O)N1CCSc2ccccc21)NCCc1ccccc1 | n | n | n | n | u | n | x
Cc1ccc(S(=O)(=O)n2c(N)nc3cc(C)c(C)cc32)cc1 | x | n | x | x | x | x | x
COc1ccc(-n2nc3c(c2NC(=O)COc2ccccc2OC)CS(=O)(=O)C3)cc1 | x | n | x | x | x | x | x
CCOC(=O)c1cn(Cc2ccc(C)cc2)nn1 | n | n | n | 45.1 | n | n | n
CC1(C)OC(=O)C(=NNc2ccccc2)C(=O)O1 | n | n[11.6 µM] | n | 35.8 | n | n | n
COc1ccccc1Nc1nnc(SCc2cc(=O)n3cc(C)ccc3n2)s1 | n | n | n | n | u | n | x
CC(=O)Nc1ccc(N2C(C(C)=O)=NN(c3ccccc3)C2c2cccs2)cc1 (stereo not drawn) | u | n | n | n | u | n | x
CCOc1ccc(C(C)NC(=O)C2CCC2)cc1 (stereo not drawn) | n | n | n | n | n | n | x
CC(=O)c1ccccc1Oc1ncnc(N)c1[N+](=O)[O-] | n | n | n | 29.2 | n | n | n
O=C(/C=C/[C@H]1O[C@@H](n2ccc(=O)[nH]c2=O)[C@H](O)[C@@H]1O)NCCCc1ccccc1 | x | n | x | x | x | x | x
O=C(NCc1ccccc1)C1CCCC1 | u | x | n | 20.8 | n | n | n
O=C(c1cccnc1)c1cc2ccccc2[nH]1 | n | n | n | + | n | n | n
FC(F)Sc1ccc(-n2c(-c3ccc(Cl)cc3)c[n+]3c2CCC3)cc1 | u | n | n | n | u | n | x
CSc1nc2cc3c(cc2n1C(=O)c1ccc(C)cc1)OCCO3 | n | n | n | 80.0 | n | n | u
O=C1NCCc2c1[nH]c1ccccc21 | n | n | n | n | n | n | x
SMILES | Pf growth 48h | AMA1-RON2 inh | SARS PLpro yeast | Shiga toxin inh | Pf growth 96h | CHX counter-1 | CHX counter-2
O=C(Nc1nc(N2C(=O)c3ccccc3C2=O)n(-c2ccccc2)n1)c1ccccc1 | n | n | n | 35.3 | n | n | n
Cc1cccc(NC(=O)C2CCCC2)c1 | n | n | n | 35.8 | n | n | n
COC(=O)c1ccc(CSCc2ccc(C(=O)OC)o2)o1 | n | n | n | 38.1 | n | n | n
O=C(NCC1CCCO1)Nc1ccc2c(c1)OCO2 (stereo not drawn) | n | n | n | 43.1 | u | n | u
O=C(CCNC(=O)Cn1ccc2ccccc2c1=O)NCCc1ccc(Cl)cc1 | n | n | n | n | u | n | x
c1ccc2c(c1)CNc1ccccc1-2 | x | n | x | x | x | x | x
COc1ccc(NS(=O)(=O)c2ccc(/C=C/C(=O)O)cc2)cc1S(=O)(=O)N1CCOCC1 | n | n | n | n | n | n | x
COCCNC(=O)C(c1ccc(Cl)cc1)N(CCOC)C(=O)CCC(=O)Nc1nccs1 (stereo not drawn) | n | n | n | n | n | n | x
COCCCNC(=O)[C@@H](Cc1ccccc1)NC(=O)CC[C@H]1O[C@@H](n2ccc(=O)[nH]c2=O)[C@H](O)[C@@H]1O | x | n | x | x | x | x | x
CNc1ccc(/C=C(\CCC(=O)O)c2nc3ccccc3s2)cc1[N+](=O)[O-] | n | n | n | 64.9 | u | n | n
